Assay outcomes: PubChem BioAssay, several laboratories
Rows were chosen to be rich in hits. Some 0.79% of all compounds tested hit in one or more screens of this group.
BAP1 inh – inhibitors of human BAP1 deubiquitinase | Q92560 | recombinant BAP1, Ub-AMC hydrolysis fluorescence kinetic; active compounds read low | calls only at 20 µM | hit rate 0.48% among 72,000 | AID 436;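 active means activity remaining at or below 50% of control, provided the compound also passes the data quality filters; inactive means the rest, including low values that fail the filters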
LYP inh 2 – LYP (human) phosphatase inhibition; Q9Y2R2; recombinant LYP catalytic domain, DiFMUP fluorescence; inhibition, % at 2 µM; hit rate 0.21% among 96,000;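 active means inhibition at 2 µM at or above a set limit, the screen mean plus 3 SD, cut at about 24% in these data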
PTPN22 act – activators of human LYP (PTPN22) phosphatase; Q9Y2R2; recombinant LYP, DiFMUP fluorescence; 0 = plate median, 100 = signal doubled; activation, % at 2 µM; hit rate 0.11% among 96,000; AID 697;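 active means activation at 2 µM above a set limit, the mean plus 5 SD, cut at about 37% in these data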
sEH inhibitor – blocks human soluble epoxide hydrolase activity; recombinant human sEH enzymatic activity assay; inhibition, % at 2 µM; hit rate 0.34% among 91,000; in the data active means inhibition above about 80%
Target sequence (P34913 whole entry, looked up): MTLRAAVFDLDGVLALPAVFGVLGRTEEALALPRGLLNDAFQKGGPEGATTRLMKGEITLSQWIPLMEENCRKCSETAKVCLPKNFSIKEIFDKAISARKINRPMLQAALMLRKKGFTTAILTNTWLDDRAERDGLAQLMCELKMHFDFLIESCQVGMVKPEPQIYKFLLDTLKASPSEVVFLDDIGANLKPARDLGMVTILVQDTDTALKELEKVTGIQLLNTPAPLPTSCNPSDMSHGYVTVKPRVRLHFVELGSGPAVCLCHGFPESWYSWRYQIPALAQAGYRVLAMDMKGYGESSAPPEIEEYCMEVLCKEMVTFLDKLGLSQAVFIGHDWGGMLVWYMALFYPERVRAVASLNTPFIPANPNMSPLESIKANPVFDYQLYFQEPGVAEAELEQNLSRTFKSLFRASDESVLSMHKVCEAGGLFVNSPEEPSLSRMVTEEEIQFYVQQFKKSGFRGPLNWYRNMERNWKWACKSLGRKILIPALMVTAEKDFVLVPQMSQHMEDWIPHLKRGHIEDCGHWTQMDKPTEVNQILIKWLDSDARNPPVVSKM
Candida biofilm – kills Candida albicans biofilms; C. albicans biofilm + clotrimazole, Alamar Blue; inhibition, % at 6 µM; hit rate 0.14% among 85,000; AID 834;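 active means inhibition above 20%; inactive means inhibition below 20%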;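 further: preformed 24 hr biofilms exposed to compound for 48 hr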
sEH activator – soluble epoxide hydrolase (human) activation | P34913 | purified human sEH enzymatic activity, activator screen | activation, % at 2 µM | hit rate 0.04% among 91,000; in the data active means activation above about 37%
BAP1 inh conf – BAP1 (human) enzyme inhibition, confirmed; shares compounds with BAP1 inh; purified BAP1, Ub-ethyl ester hydrolysis, HPLC; active compounds read low; % of control activity, % at 20 µM; hit rate 8% among 310; AID 753;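 active means percent of control activity at or below 60%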
A number is an active result.

For CC1CCN(C(=O)CCCN2C(=O)c3cccc4cccc(c34)C2=O)CC1 the results were BAP1 inh inactive.
O=C(Cn1cnc2sc(-c3ccccc3)cc2c1=O)NCc1ccco1 was read as BAP1 inh active, LYP inh 2 inactive, PTPN22 act inactive, sEH inhibitor inactive, Candida biofilm inactive, sEH activator inactive and BAP1 inh conf inactive.
`CC1=C(C(=O)Nc2ccccc2)C(c2ccc(C)o2)n2c(s/c(=C\c3ccco3)c2=O)=N1` (stereo not drawn) gave BAP1 inh active, LYP inh 2 inactive, PTPN22 act inactive, sEH inhibitor inactive, Candida biofilm inactive, sEH activator inactive and BAP1 inh conf inactive.
Screening CCCSc1nc2c(cnn2-c2ccc(F)cc2)c(=O)[nH]1 returned BAP1 inh inactive, LYP inh 2 inactive, PTPN22 act inactive, sEH inhibitor inactive and sEH activator inactive.
CC(=O)C1=C(C)NC(SCC(=O)c2ccc(Cl)c(Cl)c2)=C(C#N)C1c1ccco1 (stereo not drawn) was read as BAP1 inh active, LYP inh 2 inactive, PTPN22 act inactive, Candida biofilm inactive and BAP1 inh conf 42.
`COc1ccc(NC(=O)Cn2nnc(-c3ccccc3F)n2)cc1` gave BAP1 inh inactive, LYP inh 2 inactive, PTPN22 act inactive, sEH inhibitor inactive, Candida biofilm inactive and sEH activator inactive.
Screening O=C(c1ccco1)[C@@H]1[C@@H]2C(=O)N(c3ccccc3)C(=O)[C@@H]2C2c3ccccc3C=CN21 (stereo partly drawn) returned BAP1 inh active, LYP inh 2 inactive, PTPN22 act inactive, sEH inhibitor inactive, sEH activator inactive and BAP1 inh conf inconclusive.
CC(C)OC(=O)c1c(NC(=O)CCn2nnc3ccccc32)sc2c1CCCC2 was read as BAP1 inh active, Candida biofilm inactive and BAP1 inh conf inactive.
Screening O=C(Nc1cccc(-c2nc3ccccc3[nH]2)c1)c1cccc(NC(=O)c2ccco2)c1 returned BAP1 inh active, LYP inh 2 inactive, PTPN22 act inactive, Candida biofilm inactive and BAP1 inh conf inactive.
Screening CCCCOc1ccc(NC2=NC3(CCCC3)N=C(N)N2)cc1 returned BAP1 inh active, LYP inh 2 inactive, PTPN22 act inactive, sEH inhibitor inactive, Candida biofilm inactive, sEH activator inactive and BAP1 inh conf inactive.
Screening CCCn1c2c(c(O)c(C(=O)Nc3ccccc3)c1=O)CCCC2 returned BAP1 inh active, LYP inh 2 inactive, PTPN22 act inactive, sEH inhibitor inactive, Candida biofilm inactive, sEH activator inactive and BAP1 inh conf inactive.
CCOc1cc(C(=O)O)cc(Cl)c1OCC#N was read as BAP1 inh active, LYP inh 2 inactive, PTPN22 act inactive, sEH inhibitor inactive, Candida biofilm inactive, sEH activator inactive and BAP1 inh conf inactive.
`O=C(Nc1ccc2nc(-c3ccccc3)[nH]c2c1)c1ccco1` gave LYP inh 2 inactive, PTPN22 act inactive, sEH inhibitor inactive, Candida biofilm inactive and sEH activator inactive.
`CCN(CC)c1ccc(N2C(=O)/C(=C/c3cccs3)SC2=S)cc1` gave LYP inh 2 inactive, PTPN22 act inactive, sEH inhibitor inactive, Candida biofilm inactive and sEH activator inactive.
Screening Cc1cccc2cc(C(c3nnnn3C(C)(C)C)N3CCN(C(=O)c4ccco4)CC3)c(=O)[nH]c12 (stereo not drawn) returned BAP1 inh active, LYP inh 2 inactive, PTPN22 act inactive, sEH inhibitor inactive, Candida biofilm inactive, sEH activator inactive and BAP1 inh conf 41.9.
`Cc1ccc2[nH]c(=O)c(C(c3nnnn3C(C)(C)C)N3CCN(C(=O)c4ccco4)CC3)cc2c1` (stereo not drawn) gave LYP inh 2 inactive, PTPN22 act inactive, sEH inhibitor inactive and sEH activator inactive.
Screening CSc1ccc(C2C(C#N)=C(N)Oc3c2ccc(=O)c2c(C)oc(C)c32)cc1 (stereo not drawn) returned BAP1 inh active, LYP inh 2 inactive, PTPN22 act inactive, sEH inhibitor inactive, Candida biofilm inactive, sEH activator inactive and BAP1 inh conf inactive.
Screening COc1ccccc1N=c1oc2cc(OC(C)=O)ccc2cc1C(=O)NC(C)=O returned BAP1 inh inactive.
Screening CC(C)OC(=O)c1cccnc1SCc1cc(=O)n2ccccc2n1 returned BAP1 inh active, LYP inh 2 inactive, PTPN22 act inactive, Candida biofilm inactive and BAP1 inh conf inactive.
For Cc1ccc(N2C(=O)[C@@H]3[C@H](C2=O)C2c4ccccc4C=CN2[C@@H]3C(=O)c2ccco2)c(C)c1 (stereo partly drawn) the results were BAP1 inh active, LYP inh 2 inactive, PTPN22 act inactive, sEH inhibitor inactive, sEH activator inactive and BAP1 inh conf inactive.
